From PubChem
Only some compounds are listed: those with a hit (about 2% of all), similar ones and a draw of the others.
M1 ag parental: counter-screen for M1 agonists: effect in parental CHO-K1 cells | Fluo-8 calcium fluorescence; scaled to maximal ATP response, vehicle zero | activation, % at 3 µM | 0.48% of 360,000 active | AID 602248, 2012; in the data active means activation above about 15%;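 further: untransfected CHO-K1 host cells lacking M1 receptor as counterscreen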
M4 ag: human M4 muscarinic receptor agonists, primary screen, CHO-K1 cells, Fluo-8 calcium fluorescence. Muscarinic acetylcholine receptor M4 (Homo sapiens), P08173. CHO-K1 hM4/Gqi5; vehicle 0%, full acetylcholine response 100%. activation, % at 3 µM. 0.14% of 360,000 active;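 active means activation above the run mean over all test wells plus 3 SD, cut at about 32% in these data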;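 further: peak over basal fluorescence ratio per well then scaled between controls; 0% = DMSO wells and 100% = acetylcholine at EC100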
Target sequence (P08173 whole entry, looked up): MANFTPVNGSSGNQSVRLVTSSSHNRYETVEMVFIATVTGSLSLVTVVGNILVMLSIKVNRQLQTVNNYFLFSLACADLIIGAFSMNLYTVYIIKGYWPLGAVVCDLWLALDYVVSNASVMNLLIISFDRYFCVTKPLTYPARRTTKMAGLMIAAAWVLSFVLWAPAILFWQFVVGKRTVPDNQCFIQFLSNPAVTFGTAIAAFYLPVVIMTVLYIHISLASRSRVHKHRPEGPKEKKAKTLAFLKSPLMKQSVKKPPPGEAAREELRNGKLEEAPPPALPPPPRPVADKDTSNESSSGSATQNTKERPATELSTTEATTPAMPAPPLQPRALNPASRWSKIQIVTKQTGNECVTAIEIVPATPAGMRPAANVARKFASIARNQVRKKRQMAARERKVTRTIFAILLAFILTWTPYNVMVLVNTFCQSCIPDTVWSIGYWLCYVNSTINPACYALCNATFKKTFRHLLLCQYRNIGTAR
M4 PAM: human M4 muscarinic receptor positive allosteric modulators, primary screen, CHO-K1 cells, Fluo-8 calcium fluorescence | AID 624126, 2012 | 0.4% of 360,000 active | CHO-K1 hM4/Gqi5, ACh EC20; 0% = ACh EC20, 100% = maximal ACh | activation, % at 3 µM;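 active means activation above its plate's cutoff, the mean activation of sample wells plus 3 SD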
CHO-K1 Ca antag: counter-screen for M1 antagonists: effect in parental CHO-K1 cells; AID 602250; inhibition, % at 3 µM; 0.6% of 360,000 active; ATP-induced calcium, Fluo-8 fluorescence;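 active means inhibition above a per-plate cutoff, the plate's mean sample inhibition plus 3 SD, cut at about 24% in these data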;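 further: 0% = DMSO plus EC80 ATP and 100% = DMSO alone without ATP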
M4 antag: human M4 muscarinic receptor antagonists, primary screen, CHO cells, Fluo-8 calcium fluorescence; CHO-hM4 cells, ACh EC80; 0.73% of 360,000 active; Muscarinic acetylcholine receptor M4 (Homo sapiens), P08173; inhibition, % at 3 µM;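 active means inhibition above its plate's cutoff, the mean inhibition of sample wells plus 3 SD, cut at about 27% in these data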;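 further: 0% = acetylcholine EC80 with DMSO and 100% = DMSO without agonist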
M1 PAM parental: nonselective calcium activators in parental CHO-K1 cells, primary screen, counter-screen for M1 PAM project, cell-based, Fluo-8 calcium fluorescence, full deck, 1536-well. 0.02% of 360,000 active. activation, % at 3 µM. ATP EC20; 0% at ATP EC20, 100% at ATP max;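 active means activation above the run cutoff, the mean activation of all test compounds plus 3 SD, cut at about 40% in these data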;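 further: peak over basal fluorescence ratio in a 140 s read after ATP addition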
* = called active by the depositor.

C[C@H]1CN([C@@H](C)CO)C(=O)Cc2cc(NS(=O)(=O)c3cccs3)ccc2O[C@H]1CN(C)S(=O)(=O)c1cn(C)cn1 was read as M1 ag parental 0.7, M4 ag 3.4, M4 PAM -14.3, CHO-K1 Ca antag -12.5, M4 antag 31.9* and M1 PAM parental 6.1.
O=C(NC1CC2CCCC(C1)N2C(=O)NCc1ccccc1)C1CC1 (centres undefined) was read as M1 ag parental 0.2, M4 ag 0.2, M4 PAM -8.6, CHO-K1 Ca antag -2.9, M4 antag 32.2* and M1 PAM parental -3.9.
Cc1cccnc1C(NC(=O)C1CCN(Cc2ccccc2)CC1)c1ccc(F)cc1 (centres undefined) was read as M1 ag parental 0.4, M4 ag 1.9, M4 PAM 1.3, CHO-K1 Ca antag -11.6, M4 antag -0.7 and M1 PAM parental 20.8.
`Cc1ccc(C(=O)C[n+]2ccc3ccccc3c2)cc1` gave M1 ag parental 1.7, M4 ag 0.8, M4 PAM -8.1, CHO-K1 Ca antag -18.2, M4 antag -8.3 and M1 PAM parental 27.6.
For CCOC(=O)N1CCN(c2c(-c3ccc(C)cc3)c(=O)c2=O)CC1 the results were M1 ag parental -0.3, M4 ag -1.0, M4 PAM 9.1, CHO-K1 Ca antag 13.7, M4 antag -1.7 and M1 PAM parental 3.8.
For CCN(CC)c1ccc(NC(=O)CN2CCN(S(=O)(=O)c3cc(Cl)ccc3OC)CC2)cc1 the results were M1 ag parental 5.4, M4 ag 6.6, M4 PAM 5.6, CHO-K1 Ca antag -9.2, M4 antag 7.2 and M1 PAM parental 14.0.
O=C(Nc1oc2ccccc2c(=O)c1-c1ccc(Br)cc1)c1ccco1 was read as M1 ag parental 0.7, M4 ag 1.6, M4 PAM -2.8, CHO-K1 Ca antag -8.1, M4 antag 2.4 and M1 PAM parental 2.4.
`Cc1ccnc2nc(C(=O)OCCOc3ccccc3)nn12` gave M1 ag parental 0.6, M4 ag 1.3, M4 PAM 2.6, CHO-K1 Ca antag -9.5, M4 antag 1.6 and M1 PAM parental 9.7.
CC(=O)Nc1ccc(NC(=S)NC(=O)C2CC2)cc1 was read as M1 ag parental -0.1, M4 ag 1.1, M4 PAM 24.6*, CHO-K1 Ca antag -0.1, M4 antag 4.0 and M1 PAM parental 4.8.
CC(=O)Nc1ccc(C(=O)OCC(=O)N(c2ccccc2)C2CCS(=O)(=O)C2)cc1 (centres undefined) was read as M1 ag parental 0.4, M4 ag 1.9, M4 PAM 3.9, CHO-K1 Ca antag 2.0, M4 antag -6.9 and M1 PAM parental 6.1.
`COc1ccc(C)cc1NS(=O)(=O)c1ccc(NS(=O)(=O)c2ccc(NC(C)=O)cc2)cc1` gave M1 ag parental 0.0, M4 ag 0.1, M4 PAM 22.4*, CHO-K1 Ca antag -2.1, M4 antag -1.7 and M1 PAM parental -3.5.
COc1ccc(CCNC(=O)c2cc3cc(F)ccc3nc2C)cc1OC was read as M1 ag parental 15.5*, M4 ag 3.2, M4 PAM -7.0, CHO-K1 Ca antag -4.4, M4 antag -8.9 and M1 PAM parental 11.9.
CCc1c(-c2ccc(Br)cc2)ncn1Cc1cccc(-c2ccccc2)c1 was read as M4 ag 2.8, M4 PAM -17.2 and M4 antag 50.1*.
For C=C(C)CSc1nnc(-c2ccc(OC)c(OC)c2)n1N the results were M1 ag parental 0.6, M4 ag 1.3, M4 PAM 30.5*, CHO-K1 Ca antag -14.6, M4 antag -5.0 and M1 PAM parental 17.6.
`COc1ccc(C(=O)NCCSCc2ccc(C)cc2)cc1` gave M1 ag parental 0.3, M4 ag -0.5, M4 PAM 3.4, CHO-K1 Ca antag -3.1, M4 antag -5.7 and M1 PAM parental 8.3.
`CC(C)CC(c1nnnn1Cc1cccs1)N1CCN(c2nc3ccccc3s2)CC1` (centres undefined) gave M1 ag parental -0.1, M4 ag 0.5, M4 PAM -14.6, CHO-K1 Ca antag 0.1, M4 antag 23.9 and M1 PAM parental 5.1.
`O=C(CN1CCOCC1)Nc1ccccc1-c1ccccc1` gave M1 ag parental 0.0, M4 ag 1.3, M4 PAM 5.5, CHO-K1 Ca antag 10.0, M4 antag 13.5 and M1 PAM parental -6.9.
O=C(Nc1ccc(Cl)cc1)c1csc(-c2ccccc2)n1 was read as M1 ag parental -0.2, M4 ag -2.4, M4 PAM 33.7*, CHO-K1 Ca antag -0.3, M4 antag -6.8 and M1 PAM parental 6.2.
`Cc1ccc([C@H]2C[C@H](O)[C@@H](n3cc(C4CC4)nn3)CN2Cc2cccs2)cc1` gave M1 ag parental 1.4, M4 ag 1.1, M4 PAM 3.3, CHO-K1 Ca antag -14.8, M4 antag -15.6 and M1 PAM parental 30.6.
Screening COc1ccc(CCNC(=O)c2ccc(CN3CCC(Cc4ccccc4)CC3)cc2)cc1 returned M1 ag parental -0.1, M4 ag 3.8, M4 PAM -10.0, CHO-K1 Ca antag -0.9, M4 antag -4.7 and M1 PAM parental 11.8.
Screening CCOC(=O)C1=C(COC(=O)COc2ccc(C(C)=O)cc2)NC(=O)NC1C (centres undefined) returned M1 ag parental 5.4, M4 ag 11.2, M4 PAM -7.4, CHO-K1 Ca antag 1.7, M4 antag -2.3 and M1 PAM parental -14.7.
For Cc1ccc(C)c(N2CCN(C(=O)c3ccc(CS(=O)Cc4cccc(Cl)c4)o3)CC2)c1 (centres undefined) the results were M1 ag parental 8.0, M4 ag 12.3, M4 PAM -8.4, CHO-K1 Ca antag -8.1, M4 antag -7.2 and M1 PAM parental 3.7.
For CCc1ccccc1OC[C@@H](O)CN[C@H]1CCCc2ccccc21 the results were M1 ag parental 3.0, M4 ag 15.9, M4 PAM -8.2, CHO-K1 Ca antag 25.2*, M4 antag -3.9 and M1 PAM parental -8.9.
For CCCOC(=O)C1[C@H]2C(=O)N(C(C)c3ccc(OC)cc3)C[C@]23C=C[C@H]1O3 (some centres undefined) the results were M1 ag parental 0.1, M4 ag 0.8, M4 PAM -1.7, CHO-K1 Ca antag -12.4, M4 antag -1.5 and M1 PAM parental 15.3.
Screening Cc1c(OCC(=O)N2CCN(c3ccccc3)CC2)ccc2c3c(c(=O)oc12)CCCC3 returned M1 ag parental 1.8, M4 ag 0.1, M4 PAM 11.4, CHO-K1 Ca antag 25.1*, M4 antag -15.3 and M1 PAM parental 7.6.
CCC(=O)Nc1nc2c(c(=O)[nH]1)CCCC2 was read as M1 ag parental 0.4, M4 ag 0.6, M4 PAM 5.4, CHO-K1 Ca antag -0.6, M4 antag -17.1 and M1 PAM parental 14.4.
Screening Nn1cnc2c(c1=O)C1(CCCCC1)Cc1ccccc1-2 returned M1 ag parental 0.1, M4 ag -0.1, M4 PAM 4.7, CHO-K1 Ca antag -6.8, M4 antag 0.0 and M1 PAM parental 24.1.
